# FBW7 activator: activators of human E3 ligase FBW7; Q969H0; AlphaScreen FBW7–phospho-cyclin E peptide binding, activator screen; normalized activity (activation), % at 26.1 µM; 650,000 tested, 0.13% active; in the data active = normalized activity above about 1.9%;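 note: purified mutant Fbw7 with reduced substrate affinity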
# MITF inh: blocks human microphthalmia-associated transcription factor | O75030 | AlphaScreen MITF homodimerization, bead proximity signal | inhibition, % at 2.6 µM | 650,000 tested, 0.91% active | AID 1259374; in the data active = inhibition above about 50%;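 note: 0% = vehicle wells with protein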
# TEAD-YAP inh: TEAD-YAP interaction inhibition | HEK-TIYL cells, TEAD-Gal4/YAP UAS-luciferase luminescence | 640,000 tested, 1.4% active | inhibition, % at 9.12 µM; in the data active = inhibition above about 32%;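 note: 0% = median of test compound wells and 100% = reference inhibitor wells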
# GPR151 ag: human GPR151 activation; Q8TDV0; activation, % at 11.2 µM; 650,000 tested, 1% active; PathHunter beta-arrestin GPR151 cells, luminescence; in the data active = activation above about 4.9%;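 note: 0% = median of compound wells and 100% = cells with positive control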
# GPR151 conf act: confirmation of human GPR151 activators | GPR151 PathHunter beta-arrestin cells, luminescence, 90 min; % of EA-reagent control over plate median | AID 1508609 | activation, % at 11.2 µM | 6,700 tested, under 10 active | shares compounds with GPR151 ag;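 active = mean percent activation across replicates above the confirmation screen cutoff of 4.91%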
# GPR119 counter: activates human GPR119 in a GPR151 counter-screen. 6,700 tested, 0.3% active. AID 1508611. activation, % at 11.2 µM. GPR119 PathHunter beta-arrestin cells, luminescence, 90 min; 0 = compound-well median, 100 = enzyme-acceptor control. shares compounds with GPR151 ag;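 active = mean percent activation in the counterscreen above 29.09%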;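 note: counterscreen on off-target GPR119 to flag nonselective hits from the GPR151 activator screen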
# Target sequence (Q8TDV5 whole entry, looked up): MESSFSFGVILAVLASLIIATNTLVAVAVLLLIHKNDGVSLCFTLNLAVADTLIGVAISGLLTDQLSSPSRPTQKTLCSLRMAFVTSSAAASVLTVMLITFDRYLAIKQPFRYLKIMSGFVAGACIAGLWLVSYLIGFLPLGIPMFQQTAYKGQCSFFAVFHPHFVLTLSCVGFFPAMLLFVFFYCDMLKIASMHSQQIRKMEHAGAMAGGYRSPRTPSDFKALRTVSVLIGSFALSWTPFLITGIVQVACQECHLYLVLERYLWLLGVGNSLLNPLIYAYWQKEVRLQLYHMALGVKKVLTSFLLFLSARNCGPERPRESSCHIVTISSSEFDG
# * = called active by the depositor; . = not tested or not shown; ! = not active in a repeat. Compounds with a hit are over-represented: about 3.5% of the library has one in this group of screens.
SMILES,FBW7 activator,MITF inh,TEAD-YAP inh,GPR151 ag,GPR151 conf act,GPR119 counter
O=C(c1cc(-c2ccc(Cl)cc2)on1)N1CCCCCC1,0,12,-41,1,.,.
CCc1cccc(NS(=O)(=O)c2ccc3c(c2)C(C)(C)C(=O)N3C)c1,0,-3,10,1,.,.
O=C(NC1CC1)c1ccc(-c2nc(NCc3ccccc3)c3ncn(-c4ccccc4)c3n2)cc1,0,-7,2,2,.,.
O=C(O)CCCCNS(=O)(=O)c1ccccc1C(F)(F)F,1,13,-13,9.4*,-1,-4
CS(=O)(=O)C1=NN2C(=N)/C(=C\c3ccc(Br)cc3)C(=O)N=C2S1,0,2,-17,-2,.,.
Cc1cc([N+](=O)[O-])ccc1NC(=S)NC(=O)COc1ccccc1,0,3,7,7.3*,1,12
CCOC(=O)c1oc2ccc(NC(=O)c3ccccc3F)cc2c1C,0,11,-5,-1,.,.
[O-][n+]1onc2cc(Cl)c(Cl)cc21,0,3,-40,2,.,.
CN1C(=O)/C(=C2/Sc3ccccc3N2C)SC1=Nc1ccc(O)cc1,0,9,-21,6.4*,0,-8
COc1cccc(CN2CCN(Cc3ccccc3O)CC2CCO)c1 (stereo not given),0,-6,-7,8.1*,0,-1
C#C[C@]1(O)CC[C@H]2[C@@H]3CCC4=Cc5oncc5CC4(C)[C@H]3CCC21C (stereo not given in full),0,1,-15,5.5*!,1,-2
C/C(=N\Nc1cc(-n2cc(C)cn2)ncn1)c1ccccc1,0,4,-10,0,.,.
COc1ccc(-c2cc(C(=O)N3C(C)CCCC3C)[nH]n2)cc1 (stereo not given),0,-10,1,-1,.,.
Cc1nc2sc(C(=O)Nc3cccc(C(F)(F)F)c3)c(C)c2c(=O)[nH]1,0,11,2,6.5*,1,-4
CS(=O)(=O)N(Cc1ccccc1Cl)c1ccc(C(=O)N2CCCC2)cc1,0,14,2,9.2*,0,-1
CCOC(=O)C(C)N1C(=O)S/C(=C/c2cc(C)n(-c3ccccn3)c2C)C1=O (stereo not given),0,5,-21,-1,.,.
COCCCn1nnnc1SCC(=O)Nc1ccccc1,0,-1,0,0,.,.
O=C1C(c2ccc(F)cc2)N(C2CCCCCCC2)C(=O)CN1C1CCCCCC1 (stereo not given),1,4,-4,8.2*,-1,0
O=C(CN1CCCCC1)N/N=C/c1ccccc1O,0,49,13,5.8*,1,11
O=C(c1nc2ccc(Cl)cn2c1CNCC1COCCO1)N1CCc2ccccc2C1 (stereo not given),0,8,-1,9.8*,0,-21
c1nc(Nc2ccc(N3CCOCC3)cc2)c2[nH]c(NCCN3CCOCC3)nc2n1,0,15,7,-2,.,.
O=C(NC1CC1)c1csc(Nc2cccnc2)n1,0,8,7,1,.,.
COc1ccccc1NC(=O)c1ccc(SCC(=O)NC2CCCCCC2)c([N+](=O)[O-])c1,0,15,13,8.3*,0,6
CC(=O)Oc1ccc(/C=c2/sc3nc(=O)c(Cc4ccc(F)cc4)nn3c2=O)cc1,0,-1,11,1,.,.
O=C(O)COc1ccc(S(=O)(=O)N2CCCc3ccccc32)cc1,0,-7,7,0,.,.
O=C(CSc1n[nH]c(=O)[nH]c1=O)N/N=C/c1cccs1,1,21,4,-1,.,.
COc1ccc(CCNC(=O)c2[nH]c(C)c(C(C)=O)c2C)cc1OC,0,2,-2,-1,.,.
CN(C)c1ccc(C(c2nnnn2C(C)(C)C)N2CCN(c3ccccc3)CC2)cc1 (stereo not given),0,11,-8,-1,.,.
CCN(CC)C(=O)C1CCCN(c2nc(Nc3cc(OC)c(OC)c(OC)c3)c3ncn(C4CCCCC4)c3n2)C1 (stereo not given),0,17,-13,12*,-1,-12
O=C1CCCC2=C1C(c1ccc(O)c(Cl)c1)C1=C(CCCC1=O)O2,0,-13,34*,7.4*,0,1
